# Measurements: PubChem BioAssay AID652104 (National Center for Advancing Translational Sciences (NCATS), 2013)
# In all, about 410,000 compounds went through this assay and about 7,200 (1.8%) were called active. Where a call stands in place of a potency, no number is given. Another 7% or so got no clear call; they are omitted. The full list was thinned out, with actives kept by preference. Values without a mark were called inactive. Calls come from the whole dose curve; as a rule, active = well fitted activation curve with a large enough effect; inconclusive = small, poorly fitted or top-dose-only effect, or another doubt; inactive = no such curve, though single readings can be large or run the other way.
# Assay: qHTS of TDP-43 Inhibitors; note: nearly all actives have a fitted effect of over 50% in size
# Settings: TDP-43 expressing yeast growth rescue, BacTiter-Glo, 24 h; series mostly up to 46.1 µM
# Summary of the method: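 Cell-based yeast growth screen: TDP-43 expression induced in galactose, inoculum OD600=0.02 after raffinose pregrowth to mid-log. Read-out BacTiter-Glo luminescence at 24 hr, 30 deg C; inhibition of toxicity seen as signal increase.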
# Potency is the fitted concentration of half-maximal effect.
Structure (SMILES),Potency,growth rescue (activation)
CC(C)(C)C1CCc2c(sc(NC(=O)c3ccccc3F)c2C(=O)N2CCCCC2)C1 (stereo unspecified),inactive,–
CN(C)c1ccc(-c2nnc(-c3cccnc3)o2)cc1,10 µM (active),–
Cc1cccc(NC(=O)Cn2cc(S(=O)(=O)Cc3ccccc3Cl)c3ccccc32)c1,inactive,–
CSc1ccccc1-c1nnc(NC(=O)c2ccc3c(c2)OCCO3)o1,inactive,–
CCOc1ccc(CNC(=O)c2cc(-c3ccc(Cl)s3)nc3ccccc23)cc1,inactive,–
Cc1cc(=O)c2cc(C(=O)Nc3cccc(C)c3C)ccc2[nH]1,–,0% [at 9.22 µM]
Cc1nn2c(=O)cc(COC(=O)c3ccccc3NC(=O)COc3ccccc3C)nc2s1,inactive,–
COc1cc(OC)c(N(C)C(=O)c2cc3c(=O)oc4ccccc4c3s2)cc1Cl,inactive,–
CCCOc1ccc(C2c3c(-c4ccccc4O)n[nH]c3C(=O)N2Cc2cccnc2)cc1 (stereo unspecified),inactive,–
Cc1ccc2cc(/C=N/NC(=O)[C@@H]3CCCN3)c(Cl)nc2c1,4.47 µM (active),–
COc1ccccc1NC(=O)c1sc2nc(C)c(C(=O)Nc3ccc(Cl)cc3)c(-c3ccc(Br)cc3)c2c1N,inactive,–
CCc1ccccc1N1CC(c2nc3ccccc3n2CCCCOc2ccccc2)CC1=O (stereo unspecified),inactive,–
CCN1CCN(c2ncc3c(n2)CC(c2ccccc2O)CC3=O)CC1 (stereo unspecified),inactive,–
CN1CCN(Cc2c(C(=O)N3CCc4ccccc4C3)nc3ccc(Cl)cn23)CC1,inactive,–
COc1ccc(-c2nc(CN3CCC(C(=O)NCCN(CC(C)C)CC(C)C)CC3)c(C)o2)cc1OC,inactive,–
CCCCCNC(=O)C(c1ccc(OC)cc1)n1c(=O)c(-c2ccccc2)nc2ccccc21 (stereo unspecified),inactive,–
CCc1nc2nc(C)cc(Nc3ccc(F)c(Cl)c3)n2n1,inactive,–
O=C(COC(=O)Cc1ccc([N+](=O)[O-])cc1)NC1CCCCCC1,inactive,–
Cc1ccccc1CNC(=O)CCc1cn(Cc2ccccc2C)c2ccccc12,inactive,–
Cc1cc(C)c(NC(=O)c2cc3sc(Cl)cc3n2C)c(C)c1,inactive,–
CCCCCn1c(=O)[nH]c2cc(C(=O)Nc3cc(C)cc(C)c3)ccc2c1=O,inactive,–
CC(O)c1nc2ccccc2n1Cc1ccc([N+](=O)[O-])cc1 (stereo unspecified),inactive,–
COc1ccc(-c2nc(S(=O)(=O)c3ccccc3)c(N3CCCCC3)o2)cc1,inactive,–
Cn1c(=O)c2c(nc(SCC(=O)Nc3ccc(F)cc3)n2Cc2ccc(Cl)cc2)n(C)c1=O,inactive,–
N#C/C(=C\c1cccc(F)c1)c1nc(-c2cc3c(ccc4ccccc43)oc2=O)cs1,inactive,–
Cc1ccc(Nc2c(-c3ccc(Cl)cc3)nc3sccn23)c(C)c1,25.1 µM (active),–

Structure (SMILES),Potency,growth rescue (activation)
CC1CC(=O)Nc2ccccc2N1S(=O)(=O)c1cccs1 (stereo unspecified),inactive,–
Nc1[nH]c(C(=O)c2ccccc2)c(-c2ccncc2)c1C(=O)NCc1cccc2ccccc12,inactive,–
S=C(NCC1CCCO1)N1CCN(c2ccc(Cl)c(Cl)c2)CC1 (stereo unspecified),22.4 µM (active),–
CNC(=O)c1csc(Cc2c(Cl)sc3ccc(Cl)cc23)n1,20 µM (active),–
CCCCNC(=O)c1ccc2c(c1)NC(=O)C(C(C)C)N2 (stereo unspecified),inactive,–
COC(=O)c1cnn(-c2ccc(C(=O)Nc3ccc(OC(F)(F)F)cc3)cc2)c1N,–,12.1% [at 9.22 µM]
COc1cccc(NC(=O)C2CCN(c3cc(C)nc4c(-c5ccc(Cl)cc5)c(C)nn34)CC2)c1,inactive,–
Cc1ccc(C)c(NC(=O)Cn2ccn(-c3ccc(F)cc3)c(=O)c2=O)c1,inactive,–
Cc1ccc(NC(=O)CN2C(=O)C(c3ccc(F)cc3)=NC23CCCCCC3)c(C)c1,inactive,–
Cc1ccccc1-c1nc(SCC(=O)N(C)c2ccccc2)c2c(=O)n(C)c(=O)n(C)c2n1,–,0% [at 9.22 µM]
Cn1c(=O)c(C(=O)O)nn(-c2ccccc2)c1=O,inactive,–
O=C(NCCCN1CCN(c2cccc(Cl)c2)CC1)c1nnc(Cc2ccc(F)cc2Cl)o1,inactive,–
COc1ccccc1CNC(=O)C(=O)NCC(c1ccco1)S(=O)(=O)c1ccc(F)cc1 (stereo unspecified),inactive,–
Cc1ccccc1C(=O)Nc1nnc(S(=O)(=O)N(C)c2ccc(Cl)cc2)s1,inactive,–
O=C(/C=C/Nc1ccc(S(=O)(=O)Nc2cnc3ccccc3n2)cc1)c1cccnc1,inactive,–
COc1ccccc1CNc1nc2ccc(Cl)cc2n2cnnc12,inactive,–
Cc1cccc(NC(=O)Cn2c(=O)n(CCC(C)C)c(=O)c3cccnc32)c1,inactive,–
Cc1cccc(NC(=O)Cn2nc(-c3ccc(Cl)cc3)c3ccccc3c2=O)c1,inactive,–
Cc1ccccc1S(=O)(=O)NC(=O)C1(C)CCN1C(=O)C1(c2ccccc2)CCCC1 (stereo unspecified),35.5 µM (active),–
COCCCNC(=S)N1CCCC(c2nc3cc(C)c(C)cc3[nH]2)C1 (stereo unspecified),–,-14.1% [at 0.397 µM]
CCOC(=O)c1ccc(NC(=O)CC2C(=O)N(c3cccc(OC)c3)C(=O)N2C2CCCCC2)cc1 (stereo unspecified),inactive,–
N/C(Cc1ccc([N+](=O)[O-])cc1)=N\OC(=O)C1CCCCC1,20 µM (active),–
C=CCN1C(=O)C(O)(CC(=O)c2ccc(Cl)cc2)c2ccccc21 (stereo unspecified),inactive,–
CCCCNc1c(-c2cccc(Sc3ccc(OC)cc3)c2)nc2ccccn12,inactive,–
O=C(CSc1nc2nccnc2c(=O)n1CCc1c[nH]c2ccccc12)Nc1ccccc1F,inactive,–
COc1ccccc1Nc1cc(C(=O)NCCCN(C)C2CCCCC2)c2ccccc2n1,inactive,–

Structure (SMILES),Potency,growth rescue (activation)
O=C(COc1ccccc1F)NNC(=O)c1cc(Br)ccc1Cl,inactive,–
CCOC(=O)c1c(S(=O)(=O)NCC(=O)Nc2ccc(Cl)c(C(F)(F)F)c2)c(C)n(C)c1C,inactive,–
Cc1ccc(CNC(=O)CCc2c(C)nc3nc(CNC(=O)OC(C)(C)C)nn3c2C)cc1,inactive,–
CC(=O)Nc1ccc(NC(=O)COc2ccccc2C(=O)Nc2cccc(Cl)c2Cl)cc1,inactive,–
COc1ccc(-c2cc(C(=O)NCc3cc(OC)c(OC)c(OC)c3)[nH]n2)cc1,inactive,–
CC(C)Oc1ccc(CNC(=O)C2CCN(c3nc4ccccc4n(C)c3=O)CC2)cc1,inactive,–
CCOC(=O)C1C(=O)C=C(c2ccc(OC)cc2)CC1c1ccco1 (stereo unspecified),11.2 µM (active),–
CCN1CCN(C2CCCCC2NS(=O)(=O)c2ccc(Cl)cc2)CC1 (stereo unspecified),inactive,–
CCCn1c2ccccc2c2cnn(CC(=O)N(C)c3ccccc3CC)c(=O)c21,28.2 µM (active),–
CCOc1ccc(/C=N/OCC(=O)NCc2cccs2)cc1,11.2 µM (active),–
CN(Cc1ccccc1)c1ccc(-c2nc(-c3ccccc3)no2)cc1[N+](=O)[O-],inactive,–
COc1ccc(-n2c(=O)c3ccccc3n(Cc3ccccc3Cl)c2=O)cc1,inactive,–
NC(=O)Nc1ccc(C(=O)OCC(=O)NC2CCCc3ccccc32)cc1 (stereo unspecified),inactive,–
COc1ccc(CNC(=O)C2CC(c3ccc(C(F)(F)F)cc3)=NO2)cc1 (stereo unspecified),inactive,–
O=C(CSc1ccc(-c2ccccn2)nn1)Nc1ccccc1,28.2 µM (active),–
CCOc1ccc(-n2c(SCC(=O)NCc3ccccc3)nc3n[nH]c(C)c3c2=N)cc1,inactive,–
O=C(Nc1cc(-c2nc3ccccc3o2)ccc1Cl)c1cc([N+](=O)[O-])ccc1N1CCOCC1,inactive,–
CC(=O)Nc1ccc(NC(=O)CCCc2nc(-c3ccc(C(C)(C)C)cc3)no2)cc1,inactive,–
Cc1ccc(Cl)cc1N1CCN(C(=O)C2CCC(CNS(=O)(=O)c3cccs3)CC2)CC1 (stereo unspecified),inactive,–
Cc1ccc(-n2cc3ccc([N+](=O)[O-])cc3n2)cc1,15.8 µM (active),–
Cc1ccc(CCN2CC(C(=O)NCCc3ccccc3)CC2=O)cc1 (stereo unspecified),inactive,–
Cc1ccccc1-n1c(SCC(=O)Nc2cccc3ccccc23)nc(O)cc1=O,inactive,–
CCc1ccccc1N(C)C(=O)C1CCCN(c2ncnc3onc(-c4ccc(F)cc4)c23)C1 (stereo unspecified),inactive,–
COc1ccc(CNc2nc(-c3ccccc3)nn2C(=O)c2ccccc2OC)cc1,inactive,–
CCOCCCNC(=O)c1cc2c(=O)n3ccccc3nc2s1,inactive,–
Fc1ccc2nc(Nc3nc4c(s3)CCCC4)sc2c1,2.24 µM (active),–

Structure (SMILES),Potency,growth rescue (activation)
O=C(NC1Cc2ccccc2C1)c1cc(COc2cccc(C(F)(F)F)c2)on1,inactive,–
Cc1ccc(Nc2c(-c3ccc(C)cc3)nc3cnccn23)cc1,22.4 µM (active),–
COc1cccc(Cn2c(SCc3ccc(C(=O)N4CCC(C)CC4)cc3)nc3ccncc32)c1,inactive,–
COc1ccc(-c2nc3cc(C)ccn3c2NC2CCCCC2)cc1SC1CCCCC1,inactive,–
O=C(CSc1nc(-c2cccc(F)c2)[nH]c1-c1ccccc1)Nc1ccc2c(c1)OCO2,20 µM (active),–
CC(=O)N(c1ccc2oc(=O)sc2c1)S(=O)(=O)c1ccc(C)cc1,inactive,–
COc1ccccc1N1CCN(c2ncnc3onc(-c4cccc(Cl)c4)c23)CC1,inactive,–
C=CCNc1nc(N)c([N+](=O)[O-])c(NC2CCCCC2)n1,7.08 µM (active),–
CCc1noc(C)c1C(=O)N1CCN(S(=O)(=O)c2cccc(C(F)(F)F)c2)CC1,inactive,–
CC(C)Cn1c(C2CC(=O)N(c3ccccc3Cl)C2)nc2ccccc21 (stereo unspecified),inactive,–
COc1ccc(C)cc1S(=O)(=O)NCCc1ccccc1,inactive,–
CCN1CCc2nc3sc(C(=O)Nc4ccccc4OC(F)(F)F)c(N)c3cc2C1,inactive,–
CCOC(=O)CN1C(=O)C(O)(CC(=O)c2ccccn2)c2ccccc21 (stereo unspecified),inactive,–
Cc1ccc(-c2nc(Cn3c(=O)cc(-c4ccccc4)c4c(C)nn(C)c43)c(C)o2)cc1,inactive,–
CC1=C(C(=O)N2CCN(c3cccc(C(F)(F)F)c3)CC2)C2(CCCCC2)OC1=O,inactive,–
Cc1ccc(CNC(=O)c2c(O)nc3c(C)cccn3c2=O)cc1,inactive,–
CC(C)Sc1ncnc2c1cnn2-c1ccccc1,12.6 µM (active),–
CCc1ccc(NC(=O)c2cnc3c(-c4ccccc4)c(C)nn3c2C)cc1,inactive,–
CC(C)NS(=O)(=O)c1ccc(NC(=O)C2CCCCC2)cc1,inactive,–
CCCCOc1ccc(NC(=O)CSCC(=O)OCC)cc1,12.6 µM (active),–
Cc1cc2nc(-c3ccco3)c(Cc3cccc(F)c3)n2c(C)c1Br,3.16 µM (active),–
COc1ccc(-n2c(C)csc2=S)cc1,inactive,–
CCCOc1ccc(F)cc1-c1cc(C(=O)Nc2ccc(F)c(Cl)c2)[nH]n1,8.91 µM (active),–
